# PubChem BioAssay (EPA / NIEHS)
# Records with an inconclusive call do not appear. Calls of active or inactive are those of the source. Rule for the calls: active = hit-call score of the fitted dose curve at least 0.9, where 1 is the maximum; inconclusive = response in the unintended direction; inactive = score below 0.9.
# Legend:
# [1] = molecular target: human Tyrosine Protein Kinase Receptor Tie-2 (Tie2), TEK (gene 7010) (UniProt Q02763); assay: NVS_ENZ_hTie2: NovaScreen (NVS) Enzymatic Assay for human Tyrosine Protein Kinase Receptor Tie-2 (Tie2) (AID 2283225)
# Sequence of human Tyrosine Protein Kinase Receptor Tie-2 (Tie2), TEK (gene 7010) (Q02763 whole entry, looked up): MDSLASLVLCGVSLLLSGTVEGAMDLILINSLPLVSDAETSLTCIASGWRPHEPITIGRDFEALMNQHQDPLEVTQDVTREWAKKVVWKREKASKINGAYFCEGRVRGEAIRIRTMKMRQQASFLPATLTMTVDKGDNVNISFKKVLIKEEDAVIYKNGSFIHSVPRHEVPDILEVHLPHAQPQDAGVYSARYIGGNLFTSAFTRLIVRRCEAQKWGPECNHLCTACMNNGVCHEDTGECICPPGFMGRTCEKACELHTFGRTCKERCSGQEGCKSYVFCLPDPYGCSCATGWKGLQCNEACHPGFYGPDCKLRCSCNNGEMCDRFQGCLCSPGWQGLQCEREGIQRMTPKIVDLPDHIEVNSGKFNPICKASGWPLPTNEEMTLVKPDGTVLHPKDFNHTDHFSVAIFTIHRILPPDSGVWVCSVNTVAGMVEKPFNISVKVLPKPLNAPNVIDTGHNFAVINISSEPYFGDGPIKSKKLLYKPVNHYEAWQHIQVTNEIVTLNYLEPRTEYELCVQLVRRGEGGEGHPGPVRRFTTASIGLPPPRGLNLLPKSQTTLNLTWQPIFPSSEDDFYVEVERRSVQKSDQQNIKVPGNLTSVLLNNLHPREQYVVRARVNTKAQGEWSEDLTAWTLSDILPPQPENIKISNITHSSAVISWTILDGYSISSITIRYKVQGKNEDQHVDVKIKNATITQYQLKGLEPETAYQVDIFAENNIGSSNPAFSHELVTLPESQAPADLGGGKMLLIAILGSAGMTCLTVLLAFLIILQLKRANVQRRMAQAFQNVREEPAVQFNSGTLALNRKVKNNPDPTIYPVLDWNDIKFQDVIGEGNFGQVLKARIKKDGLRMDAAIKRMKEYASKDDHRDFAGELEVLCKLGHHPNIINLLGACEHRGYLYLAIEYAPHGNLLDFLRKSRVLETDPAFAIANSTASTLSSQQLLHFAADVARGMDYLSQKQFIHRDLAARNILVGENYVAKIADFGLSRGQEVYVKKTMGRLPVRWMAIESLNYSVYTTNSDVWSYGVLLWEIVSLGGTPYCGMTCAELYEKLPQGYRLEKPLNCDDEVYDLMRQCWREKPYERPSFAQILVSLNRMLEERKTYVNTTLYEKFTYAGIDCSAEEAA
# How it was run: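 Substrate and product were separated by mobility shift and detected by fluorescence after a 1-hour reaction with recombinant Tie2. Chemicals passing a 25 uM single-point screen were titrated to a maximum of 50 uM. Results were normalized to DMSO baseline.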
# [2] = molecular target: rat Adenylate Cyclase, Forskolin Stimulated, Adcy5 (gene 64532) (UniProt Q04400); assay: NVS_ENZ_rACFSKBinding: NovaScreen (NVS) Enzymatic Assay for rat Adenylate Cyclase, Forskolin Stimulated (AID 2283232)
# Sequence of rat Adenylate Cyclase, Forskolin Stimulated, Adcy5 (gene 64532) (Q04400 whole entry, looked up): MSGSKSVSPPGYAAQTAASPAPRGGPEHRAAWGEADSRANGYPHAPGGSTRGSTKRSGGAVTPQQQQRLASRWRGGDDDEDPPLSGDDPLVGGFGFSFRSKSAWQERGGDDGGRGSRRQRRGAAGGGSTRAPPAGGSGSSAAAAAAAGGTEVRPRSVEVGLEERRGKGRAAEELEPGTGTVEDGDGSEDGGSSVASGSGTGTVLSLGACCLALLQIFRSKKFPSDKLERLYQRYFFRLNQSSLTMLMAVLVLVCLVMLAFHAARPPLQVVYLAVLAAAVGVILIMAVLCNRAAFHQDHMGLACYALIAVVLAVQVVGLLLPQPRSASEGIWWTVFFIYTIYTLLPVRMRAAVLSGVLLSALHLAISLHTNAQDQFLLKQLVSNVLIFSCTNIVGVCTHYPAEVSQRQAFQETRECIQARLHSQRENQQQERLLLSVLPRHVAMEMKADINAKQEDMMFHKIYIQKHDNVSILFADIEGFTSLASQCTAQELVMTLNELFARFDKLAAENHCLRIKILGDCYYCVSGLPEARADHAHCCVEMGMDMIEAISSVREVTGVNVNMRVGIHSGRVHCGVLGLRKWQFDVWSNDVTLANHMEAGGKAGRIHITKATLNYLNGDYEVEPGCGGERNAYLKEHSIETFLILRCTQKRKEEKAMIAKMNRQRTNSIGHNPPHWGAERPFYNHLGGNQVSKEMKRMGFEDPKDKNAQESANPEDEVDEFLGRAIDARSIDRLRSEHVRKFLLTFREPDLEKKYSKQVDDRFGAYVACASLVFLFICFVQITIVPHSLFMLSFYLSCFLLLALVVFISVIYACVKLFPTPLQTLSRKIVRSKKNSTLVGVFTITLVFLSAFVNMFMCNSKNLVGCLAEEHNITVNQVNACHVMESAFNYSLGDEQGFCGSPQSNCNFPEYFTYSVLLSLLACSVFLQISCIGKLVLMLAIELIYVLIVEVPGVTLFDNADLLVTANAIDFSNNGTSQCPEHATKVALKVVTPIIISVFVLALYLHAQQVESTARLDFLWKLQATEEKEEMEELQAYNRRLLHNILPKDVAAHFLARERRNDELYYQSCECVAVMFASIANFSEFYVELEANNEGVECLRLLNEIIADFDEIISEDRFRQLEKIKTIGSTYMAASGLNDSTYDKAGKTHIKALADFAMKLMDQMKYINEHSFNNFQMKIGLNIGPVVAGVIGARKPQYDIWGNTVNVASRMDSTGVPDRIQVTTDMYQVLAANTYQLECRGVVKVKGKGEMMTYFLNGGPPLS
# Protocol: NVS_ENZ_rACFSKBinding is a biochemical, single-readout assay that uses extracted gene-proteins from Rat forebrain membranes in a tissue-based cell-free assay. Measurements were taken 1 hour after chemical dosing in a 48-well plate.NVS_ENZ_rACFSKBinding is one of one assay component(s) measured or calculated from the NVS_ENZ_rACFSKBinding assay. It is designed to make measurements of enzyme activity, a form of enzyme reporter, as detected with scintillation counting signals by Filter-based radiodetection technology.Data from the assay component NVS_ENZ_rACFSKBinding was analyzed into 1 assay endpoint. This assay endpoint, NVS_ENZ_rACFSKBinding, was analyzed in the positive analysis fitting direction relative to DMSO as the negative control and baseline of activity. Using a type of enzyme reporter, loss-of-signal activity can be used to understand changes in the enzymatic activity as they relate to the gene Adcy5. Furthermore, this assay endpoint can be referred to as a primary readout, because this assay has produced multiple assay endpoints where this one serves a enzymatic activity function. To generalize the intended target to other relatable targets, this assay endpoint is annotated to the lyase intended target family, where the subfamily is adenylyl cyclase. […]
# [3] = molecular target: human Vascular Endothelial Growth Factor Receptor 3 (VEGFR3), FLT4 (gene 2324) (UniProt P35916); assay: NVS_ENZ_hVEGFR3: NovaScreen (NVS) Enzymatic Assay for human Vascular Endothelial Growth Factor Receptor 3 (VEGFR3) (AID 2283229)
# Sequence of human Vascular Endothelial Growth Factor Receptor 3 (VEGFR3), FLT4 (gene 2324) (P35916 whole entry, looked up): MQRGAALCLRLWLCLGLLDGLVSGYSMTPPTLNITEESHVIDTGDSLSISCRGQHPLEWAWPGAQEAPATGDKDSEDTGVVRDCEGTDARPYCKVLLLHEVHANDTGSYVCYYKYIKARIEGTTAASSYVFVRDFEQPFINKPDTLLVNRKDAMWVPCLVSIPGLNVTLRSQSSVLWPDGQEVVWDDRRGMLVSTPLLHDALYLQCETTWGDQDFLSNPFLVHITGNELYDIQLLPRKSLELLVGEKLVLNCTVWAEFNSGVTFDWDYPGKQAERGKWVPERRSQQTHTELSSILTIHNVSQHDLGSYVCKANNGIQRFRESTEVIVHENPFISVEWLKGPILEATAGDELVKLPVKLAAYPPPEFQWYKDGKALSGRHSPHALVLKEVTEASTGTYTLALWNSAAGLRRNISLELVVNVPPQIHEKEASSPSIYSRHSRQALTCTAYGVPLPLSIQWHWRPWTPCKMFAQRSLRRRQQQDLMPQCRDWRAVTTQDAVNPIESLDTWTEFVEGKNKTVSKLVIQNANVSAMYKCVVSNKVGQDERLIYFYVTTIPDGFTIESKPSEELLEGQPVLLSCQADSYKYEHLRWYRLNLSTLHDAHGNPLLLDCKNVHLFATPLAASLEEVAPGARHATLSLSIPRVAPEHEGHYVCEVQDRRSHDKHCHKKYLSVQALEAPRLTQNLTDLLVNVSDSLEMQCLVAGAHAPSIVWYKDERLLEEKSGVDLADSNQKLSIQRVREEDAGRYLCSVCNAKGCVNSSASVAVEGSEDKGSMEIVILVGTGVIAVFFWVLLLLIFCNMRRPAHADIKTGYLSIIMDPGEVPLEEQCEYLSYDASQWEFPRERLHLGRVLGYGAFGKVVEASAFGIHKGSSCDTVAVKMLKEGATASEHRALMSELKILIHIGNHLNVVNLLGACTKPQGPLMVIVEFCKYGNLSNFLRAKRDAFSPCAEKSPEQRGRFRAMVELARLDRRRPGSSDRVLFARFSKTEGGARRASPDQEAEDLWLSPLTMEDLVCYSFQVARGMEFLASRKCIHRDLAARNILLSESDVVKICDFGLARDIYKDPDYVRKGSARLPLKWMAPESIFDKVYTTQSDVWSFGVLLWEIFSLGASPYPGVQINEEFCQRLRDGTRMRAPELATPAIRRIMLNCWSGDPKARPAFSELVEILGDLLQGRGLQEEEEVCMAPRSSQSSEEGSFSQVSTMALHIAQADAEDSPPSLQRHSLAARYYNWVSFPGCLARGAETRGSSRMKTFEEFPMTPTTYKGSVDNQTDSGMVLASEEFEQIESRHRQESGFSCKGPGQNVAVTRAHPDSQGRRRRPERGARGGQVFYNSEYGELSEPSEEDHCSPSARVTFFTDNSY
# How it was run: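 Chemicals first run in duplicate at 25 uM, with actives re-tested in concentration series to a top of 50 uM. Recombinant VEGFR3 activity measured after 1 h via fluorescence with mobility-shift product separation; inhibition fitted relative to DMSO.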
# [4] = molecular target: rat Acetylcholinesterase (AChE), Ache (gene 83817) (UniProt P37136); assay: NVS_ENZ_rAChE: NovaScreen (NVS) Enzymatic Assay for rat Acetylcholinesterase (AChE) (AID 2283233)
# Sequence of rat Acetylcholinesterase (AChE), Ache (gene 83817) (P37136 whole entry, looked up): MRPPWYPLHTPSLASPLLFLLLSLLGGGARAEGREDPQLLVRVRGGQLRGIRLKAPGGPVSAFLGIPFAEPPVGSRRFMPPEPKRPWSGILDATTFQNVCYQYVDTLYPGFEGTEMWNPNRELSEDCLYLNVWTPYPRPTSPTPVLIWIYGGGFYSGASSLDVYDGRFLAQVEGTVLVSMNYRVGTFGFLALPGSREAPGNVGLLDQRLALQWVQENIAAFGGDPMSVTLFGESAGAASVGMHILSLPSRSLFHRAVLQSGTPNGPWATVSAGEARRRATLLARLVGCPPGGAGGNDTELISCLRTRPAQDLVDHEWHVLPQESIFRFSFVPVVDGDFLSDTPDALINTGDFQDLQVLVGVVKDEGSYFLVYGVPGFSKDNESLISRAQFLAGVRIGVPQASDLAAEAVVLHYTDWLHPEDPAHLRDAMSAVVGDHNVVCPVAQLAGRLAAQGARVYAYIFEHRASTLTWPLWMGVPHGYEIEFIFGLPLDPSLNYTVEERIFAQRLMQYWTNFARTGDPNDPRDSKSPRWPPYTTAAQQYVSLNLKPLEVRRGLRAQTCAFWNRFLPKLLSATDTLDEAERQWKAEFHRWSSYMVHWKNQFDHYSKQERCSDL
# How it was run: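 Compounds first screened at 25 uM in duplicate, then those passing threshold tested in concentration series up to 50 uM, against AChE from rat brain membranes. Enzyme activity read by absorbance at 0.33 h; inhibition scored versus DMSO.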
# [5] = molecular target: rat Catechol-O-Methyl Transferase (COMT), Comt (gene 24267) (UniProt P22734); assay: NVS_ENZ_rCOMT: NovaScreen (NVS) Enzymatic Assay for rat Catechol-O-Methyl Transferase (COMT) (AID 2283235)
# Sequence of rat Catechol-O-Methyl Transferase (COMT), Comt (gene 24267) (P22734 whole entry, looked up): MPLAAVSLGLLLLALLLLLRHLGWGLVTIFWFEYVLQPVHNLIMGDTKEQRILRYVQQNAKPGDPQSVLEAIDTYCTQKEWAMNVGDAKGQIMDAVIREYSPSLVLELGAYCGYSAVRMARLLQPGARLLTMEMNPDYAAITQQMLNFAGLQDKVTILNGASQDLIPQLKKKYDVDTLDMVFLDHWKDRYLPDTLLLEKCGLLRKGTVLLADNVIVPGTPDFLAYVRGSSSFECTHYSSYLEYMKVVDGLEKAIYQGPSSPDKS
# How it was run: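 Rat dorsal striatum extract served as COMT source; product quantified by HPLC/spectrophotometry, read at 0 h after dosing. Primary single-concentration screen at 25 uM, followed by concentration series to a 50 uM maximum.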
smiles,measurement,setting,value
COP(=S)(OC)Oc1ccc(Sc2ccc(OP(=S)(OC)OC)cc2)cc1,outcome,[1],inactive
CC(=O)[O][Hg][c]1ccccc1,outcome,[1],inactive
same,AC50,[2],26.8 µM (active)
Clc1ccc(C2(Cn3cncn3)CC(Br)CO2)c(Cl)c1 (stereo not drawn),outcome,[3],inactive
C=C(C)C(=O)[O][Sn]([CH2]CCC)([CH2]CCC)[CH2]CCC,outcome,[2],inactive
COc1cc2c(cc1OC)[C@@]13CCN4CC5=CCO[C@H]6CC(=O)N2[C@H]1[C@H]6[C@H]5C[C@H]43,AC50,[4],18.1 µM (active)
CCN1CCC2(CC1)COc1cc3c(cc12)N(C(=O)c1ccc(-c2ccc(-c4nnc(C)o4)cc2C)cc1)CC3,AC50,[4],3.06 µM (active)
Oc1cccc2cccnc12,AC50,[5],1.53 µM (active)
